Inconclusive results are not listed. Values without a mark were called inactive. The source made the active and inactive calls. Calls follow the shape of the dose curve; as a rule, active = well fitted curve in the direction sought with a large enough effect; inconclusive = small, poorly fitted or top-dose-only effect, or another doubt; inactive = no such curve, though single readings can be large; an effect the other way counts as inactive or inconclusive. *1 amine or outer side, *2 acyl side, *3 side chain or, on linkers, in order; H or OH if unused. Where a SMILES comes first, the peptide text is derived from it. Bridges are numbered along the chain shown (N, C = ends). [ ]: non-standard residue; d: D form. The star is where a group is joined. pTerphenylCO(4''-OnC5H11) = CCCCCOc1ccc(-c2ccc(-c3ccc(C(=O)*)cc3)cc2)cc1; Orn(4R-OH,5R-OH) = O=C([C@H](C[C@@H](O)[C@@H](O)N[*:3])N[*:1])[*:2]; hTyr(3S-OH,4S-OH) = N[C@H](C(=O)O)[C@H](O)[C@@H](O)c1ccc(O)cc1; Pro(3S-OH,4S-Me) = C[C@H]1CN[C@H](C(=O)O)[C@H]1O; Hyp = O=C(O)[C@@H]1C[C@@H](O)CN1

Assay [1] is described as follows: P-glycoprotein substrates identified in KB-3-1 adenocarcinoma cell line, qHTS therapeutic library screen (AID 1346986). Also: nearly all actives have a fitted effect of over 60% in size.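 Also: potency is read from the fitted curve at half-maximal effect; potency is for cytotoxicity meaning loss of cell viability.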 Summed up: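 Cells seeded 500/well in DMEM/10% FCS; compounds pinned in dose-response; 72 h incubation; CellTiter-Glo added, 5 min, luminescence. KB-8-5-11 run ±tariquidar to test reversal of P-gp resistance.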
Assay [2] can be described thus: P-glycoprotein substrates identified in KB-8-5-11 adenocarcinoma cell line, qHTS therapeutic library screen (AID 1346987). Also: nearly all actives have a fitted effect of over 65% in size. As to activity change, negative = cytotoxicity: series mostly up to about 44 µM; % is scaled to controls: 0 for no effect and ±100 for the full control effect. An outline of the steps: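 Steps: plate 500 KB-8-5-11 cells/well in DMEM + 10% FCS (colchicine removed); pin compounds in dose-response; incubate 72 h, 37 degree C, 5% CO2; add CellTiter-Glo, 5 min; read luminescence.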

As for `CO[C@@H]1[C@H](O)CCC2(CO2)[C@H]1[C@@]1(C)O[C@@H]1CC=C(C)C` (stereo not given in full), the Potency entry in assay [1] and in assay [2] was “inactive” throughout.
For `CC1OC2OC(=O)C3(C)CC4C5(CO5)C5=CC(=O)OC(C)(C)C5=CC(=O)C4(C)C(C1=O)C23` (stereo not given), the Potency result in assay [1] and in assay [2] was “inactive” throughout.
With `COc1cc(C(C)=O)c(OC)c2c1OC(C)(C)C=C2`, the Potency entry in assay [1] and in assay [2] was “inactive” each time.
On to `CCCCCOc1ccc(-c2ccc(-c3ccc(C(=O)N[C@H]4C[C@@H](O)[C@@H](O)NC(=O)[C@@H]5[C@@H](O)[C@@H](C)CN5C(=O)[C@H]([C@@H](C)O)NC(=O)[C@H]([C@H](O)[C@@H](O)c5ccc(O)cc5)NC(=O)[C@@H]5C[C@@H](O)CN5C(=O)[C@H]([C@@H](C)O)NC4=O)cc3)cc2)cc1` ({pTerphenylCO(4''-OnC5H11)}-[Orn(4R-OH,5R-OH)]T[Hyp][hTyr(3S-OH,4S-OH)]T[Pro(3S-OH,4S-Me)]; lactam 1-C), for which the Potency result in assay [1] and in assay [2] was “inactive” in each case.
On to `O=C(Nc1ccccc1C(=O)Nc1ccc(CCO)cc1)c1ccc([N+](=O)[O-])cc1`, for which the Potency result in assay [1] and in assay [2] was “inactive” each time.
For `Nc1nc(OCc2cc(Br)cs2)c2[nH]cnc2n1`, the Potency result in assay [1] and in assay [2] was “inactive” in each case.
Turning to `C[C@H](Nc1ncnc2nc[nH]c12)c1cc2cccc(Cl)c2c(=O)n1-c1ccccc1`, the Potency in assay [1] was 20.6 µM (active). In assay [2], the Potency result is “inactive”.
As for `CCOc1ccc(-n2c(C(C)N(Cc3cccnc3)C(=O)Cc3ccc(F)c(C(F)(F)F)c3)nc3ncccc3c2=O)cc1` (stereo not given), the Potency result in assay [1] and in assay [2] was “inactive” each time.
For `Cc1cccc(N2CCN(C(=O)c3cc(S(=O)(=O)N(C)C)ccc3N3CCCC3)CC2)c1C`, the Potency result in assay [1] and in assay [2] was “inactive” throughout.
Take `CCC(C)C1NC(=O)C(Cc2ccccc2)NC(=O)C(CCCCCC(=O)C(O)CO)NC(=O)C2CCCCN2C1=O` (stereo not given): the Potency entry in assay [1] and in assay [2] was “inactive” each time.
With `COc1ccc(CN2CCN(CCCSc3cc(C(C)(C)C)c(O)c(C(C)(C)C)c3)CC2)c(OC)c1OC`, the outcome in assay [1] was “inactive [at 9.29 µM]”. In assay [2], the activity change, negative = cytotoxicity was -16.1% [at 9.29 µM].
For `CC(=O)O[C@@H]1C2=C(O)C(=O)[C@](C)(OC(C)=O)C(=O)C2=CO[C@@]12O[C@@H](C)CC[C@H]2OC(C)=O`, the Potency result in assay [1] and in assay [2] was “inactive” each time.
Consider `C=C1C(=O)O[C@@H]2[C@H]1CC[C@H](C)[C@]1(CCC(=O)O1)C2(C)O` (stereo not given in full), for which the Potency result in assay [1] and in assay [2] was “inactive” each time.
Turning to `C=C1C(=O)O[C@@H]2/C=C(/C)[C@@H](OC(C)=O)C/C=C(\C)C[C@@H](OC(=O)/C(=C/CO)CO)[C@@H]12`, the Potency entry in assay [1] and in assay [2] was “inactive” each time.
Regarding `C=C1CC[C@@H]2[C@](C)(CO)[C@H](O)CC[C@@]2(C)[C@@H]1CC(O)C1=CCOC1=O` (stereo not given in full), the Potency entry in assay [1] and in assay [2] was “inactive” each time.
Regarding `COc1ccc(C2=NC(c3ccc(Cl)cc3)C(c3ccc(Cl)cc3)N2C(=O)N2CCNC(=O)C2)c(OC(C)C)c1` (stereo not given), the Potency entry in assay [1] and in assay [2] was “inactive” each time.
With `C=C(C)C(=O)O[C@H]1[C@H]2C(=C)C(=O)O[C@@H]2/C=C(\CO)CC/C=C(/C=O)[C@@H]1O`, the Potency result in assay [1] and in assay [2] was “inactive” in each case.
As to `CC1(C)C2CCC(CO[C@@H]3O[C@H](CO[C@@H]4OC[C@](O)(CO)[C@H]4O)[C@@H](O)[C@H](O)[C@H]3O)C1C2` (stereo not given in full), the Potency result in assay [1] and in assay [2] was “inactive” in each case.
Turning to `CC(C)C[C@H](CO)Nc1nc(S[C@@H](C)c2ccccc2)nc2nc(N)sc12`, the Potency entry in assay [1] and in assay [2] was “inactive” in each case.
Consider `CC(CCC1(O)OC2CC3C4CC=C5C[C@@H](O[C@@H]6O[C@H](CO)[C@@H](O[C@@H]7O[C@@H](C)[C@H](O)[C@@H](O)[C@H]7O)[C@H](O)[C@H]6O[C@@H]6O[C@@H](C)[C@H](O)[C@@H](O)[C@H]6O)CC[C@]5(C)C4CC[C@]3(C)[C@@]2(O)[C@@H]1C)CO[C@@H]1O[C@H](CO)[C@@H](O)[C@H](O)[C@H]1O` (stereo not given in full), for which the outcome in assay [1] is “inactive [at 9.29 µM]”. The activity change, negative = cytotoxicity in assay [2] is -2.5% [at 9.29 µM].
Consider `C=C1[C@H]2CC[C@H](C(=O)O)[C@@]23CC[C@H](C3)C1(C)C`, for which the Potency result in assay [1] and in assay [2] was “inactive” each time.
As for `C=C1C(OC2OC(CO)C(O)C(O)C2O)CC2C(C)(C)C(O)CCC2(C)C1CC/C(C)=C\COC(=O)CC(=O)O` (stereo not given), the Potency result in assay [1] and in assay [2] was “inactive” in each case.
Consider `C=C1C(=O)OC2CC(C)C(CCC(C)O)=CCC12` (stereo not given), for which the Potency entry in assay [1] and in assay [2] was “inactive” each time.
For the compound `C[C@@H]1O[C@@H](O[C@H]2[C@@H]3C=CO[C@@H](O[C@@H]4O[C@H](CO)[C@@H](O)[C@H](O)[C@H]4O)[C@@H]3[C@@]3(CO)O[C@@H]23)[C@H](O)[C@H](OC(=O)/C=C/c2ccccc2)[C@H]1O`, the Potency result in assay [1] and in assay [2] was “inactive” throughout.
For the compound `CC1OC(=O)C[C@@H]2C(C(=O)O)=CO[C@@H](O[C@H]3O[C@H](CO)[C@@H](O)[C@H](O)[C@H]3O)[C@H]12` (stereo not given in full), the Potency result in assay [1] and in assay [2] was “inactive” in each case.

The values are drawn from PubChem BioAssay (NCATS).
